High-throughput results (PubChem BioAssay)
D1 PAM: potentiators of human D1 dopamine receptor; P21728; potentiation, % at 10 µM; actives 0.036% (n = 360,000); HEK293 TREx D1 cells, calcium flux, dopamine EC20 potentiation; AID 504651; in the data active means potentiation above about 30%
D1 antagonist: human D1 dopamine receptor antagonism; P21728; HEK293 TREx D1 cells, calcium flux, dopamine EC80; active compounds read low; activity change, negative = inhibition, % at 10 µM; actives 3.2% (n = 360,000); in the data active means activity change below about -30%
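Calcium flux readout: force-coupled, inducible Hek293 Trex D1 line, cells induced overnight at 30 C with tetracycline, dye-loaded 30–90 min at RT. Antagonism scored against EC80 dopamine challenge given 180 s after compound.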
D1 agonist: human D1 receptor agonism; P21728; HEK293 T-REx D1 cells, calcium flux, agonist mode; activation, % at 2 µM; actives 1% (n = 360,000); AID 504660
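Agonism was scored from calcium flux recorded over 180 s (1 read/s) after pintool compound addition, following a 10-cycle baseline. Cells were inducible force-coupled HEK293 TREx D1, plated overnight at 30 C and loaded with no-wash calcium dye.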
TRHR enhancer: allosterically enhances the human TRH receptor; actives 0.66% (n = 360,000); P34981; TRHR cells, fluo-8 calcium fluorescence, EC20 TRH enhancement; enhancement, % at 2 µM; in the data active means enhancement above about 30%
Target sequence (P34981 whole entry, looked up): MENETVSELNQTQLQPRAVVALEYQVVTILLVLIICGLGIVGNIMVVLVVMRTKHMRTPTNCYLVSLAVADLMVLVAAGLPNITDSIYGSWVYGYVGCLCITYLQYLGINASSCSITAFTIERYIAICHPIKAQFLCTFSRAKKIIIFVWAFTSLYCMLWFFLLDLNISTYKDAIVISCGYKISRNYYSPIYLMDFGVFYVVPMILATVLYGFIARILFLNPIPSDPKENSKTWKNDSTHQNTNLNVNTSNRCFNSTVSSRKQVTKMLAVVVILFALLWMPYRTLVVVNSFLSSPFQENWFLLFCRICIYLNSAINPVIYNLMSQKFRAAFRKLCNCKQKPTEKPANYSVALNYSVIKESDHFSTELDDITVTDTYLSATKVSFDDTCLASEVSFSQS
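TRHR-expressing cells loaded with fluo-8 calcium dye were read kinetically (ex 480/em 530) during compound addition, then stimulated with an EC20 of TRH (10 nM final). Enhancement of the Gq-mediated intracellular calcium response was scored.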
TRHR agonist: agonists of human TRH receptor; TRHR cells, calcium flux fluo-8, FDSS agonist mode; activation, % at 2 µM; actives 0.18% (n = 360,000)
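TRHR-expressing cells, plated overnight in medium with 10% serum, were loaded with fluo-8 calcium dye at room temperature. After a 10 s baseline, library compound was pin-added and calcium release was recorded kinetically (ex 480/em 530) as agonist response.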
Of the large screens only hits and unclear results are named; the others gave an inactive call. Hits are enriched below; roughly 4.7% of the tested compounds scored in any of these assays. Unless noted, no stated cut-off is given here; in the data, active means activation above about 30%; inactive means the rest.

O=C1NC2(CCCCCC2)C(=O)N1Cc1ccccc1F	D1 antagonist -33
Cc1onc(-c2c(F)cccc2Cl)c1C(=O)Nc1c(C)n(C)n(-c2ccccc2)c1=O	none
Cc1ccc(CNC(=O)CCCc2nnc3n(CC(C)C)c(=O)c4sccc4n23)cc1	none
CCNC(=O)COC(=O)c1cc(C)n(-c2ccccc2)c1C	D1 antagonist -54.8
N/C(=N\OC(=O)c1cccc(Cl)c1)c1ccccn1	D1 antagonist -38.5
O=C(NCCCN1CCOCC1)c1ccc(CSc2ccc(Cl)cc2)cc1	D1 antagonist -35
Cc1ccc2c(c1)c1c(c(=O)n(Cc3ccccc3)c(=O)n1CC(=O)NCc1ccccc1Cl)n2C	none
CCc1ccc(NC(=O)c2nc(S(=O)(=O)Cc3ccccc3)ncc2Cl)cc1	D1 antagonist -64
COCCCNC(=O)C1CCN(c2nc3ccc(C)cc3[nH]2)CC1	D1 antagonist -55
CCCOC(=O)c1c(-c2ccccc2)nc(CC)c(C(=O)SCC)c1CCC	D1 antagonist -48
COc1ccc(CCNC(=O)Nc2cccc([N+](=O)[O-])c2)cc1	D1 antagonist -34
COc1ccc(C(CNC(=O)c2ccco2)N2CCOCC2)cc1 (centres undefined)	none
COc1ccc(C(=O)Nc2cccc(NC(=O)c3cccs3)c2)cc1	D1 antagonist -31
Cc1cc(CSC(=N)N)c(CSC(=N)N)cc1C	D1 antagonist -95
COc1ccc(NC(=O)c2nnn(Cc3nc(-c4cc(Br)ccc4OC)oc3C)c2C)cc1	none
CC(=O)CCC(=O)NC1CCCc2c1cnn2-c1ccc(C(C)(C)C)cc1 (centres undefined)	D1 antagonist -37
Cc1ccccc1NC1=C(Cl)C(=O)N(C2CCCCC2)C1=O	none
CCOC(=O)CC1C(=O)NCCN1c1nc2ccc(C)cn2c(=O)c1/C=C1\SC(=S)N(CC(C)C)C1=O (centres undefined)	D1 agonist 320, TRHR agonist 63
COc1ccc(N2CCN(CCCNC(=O)Nc3ccccc3Cl)CC2)cc1	none
Cc1ccc(-c2nc(C)c(CCNC(=O)C(=O)Nc3ccc(C)c(Cl)c3)s2)cc1	none
Cc1cc2c(s1)c1cnn(Cc3ccc(S(C)(=O)=O)cc3)c(=O)c1n2C	none
Cc1ccc(S(=O)(=O)N(C)C)cc1NC(=O)COC(=O)CC1CCCC1	none
COc1ccc(NC(=O)c2cc(OC)c(OC)c(OC)c2Br)cc1OC	TRHR enhancer 39
CC(=O)N1CCN(c2ncnc3sc(-c4ccccc4)cc23)CC1	TRHR enhancer 40
Cc1ccc(C)c(-c2csc(NC(=O)c3cnccn3)n2)c1	none
Cc1cccc(NC(=O)CCCCCn2c(=O)[nH]c3ccsc3c2=O)c1	none
Cc1cccc(OCC(=O)Nc2ccc(C(=O)OCc3cc(=O)n4nc(C5CC5)sc4n3)cc2)c1	none
CCOc1ccc(C(=O)Nc2ccc(C(=O)N3CCOCC3)cc2)c(OCC)c1	none
CCOC(=O)C1C(=O)NC(c2ccccc2)=NC1c1ccc(Cl)cc1 (centres undefined)	none
O=C(CNC(=O)c1ccccc1O)N/N=C/c1cc(Br)ccc1OC(=O)/C=C/c1ccco1	D1 antagonist -33
CC1CCCCC1NC(=O)/C(C#N)=C/c1ccc(F)c(F)c1 (centres undefined)	D1 antagonist -45
COc1ccc(-n2cc(CNCCc3ncc(C)[nH]3)c(-c3ccccc3Cl)n2)cc1	none
CCS(=O)(=O)C1=NN2C(=N)/C(=C\c3ccc(OC(=O)c4ccco4)c(OC)c3)C(=O)N=C2S1	D1 antagonist -33
Cc1cc(C(=O)COC(=O)C2=NNC(=O)CC2)c(C)n1-c1ccc(OC(F)F)cc1	D1 antagonist -35
CN1CCN(c2nc3c(S(=O)(=O)c4ccc(Br)cc4)nnn3c3ccsc23)CC1	none
COC(=O)C1CCN(c2nc3ccccc3nc2C(C#N)C(=O)NCCc2ccccc2)CC1 (centres undefined)	D1 antagonist -35
S=C(NCc1ccc2c(c1)OCO2)NC1CCN(Cc2ccccc2)CC1	D1 agonist 38
COc1ccc(NC(=O)CC2C(=O)N(c3ccc(OC)cc3)C(=O)N2CCC2=CCCCC2)cc1 (centres undefined)	D1 antagonist -31
Cc1ccc(NC(=O)COC(=O)c2ccc3c(c2)OCCO3)cc1S(=O)(=O)N1CCOCC1	none
Cc1cccc(N(CC(=O)Nc2cccc(Cl)c2C)S(C)(=O)=O)c1C	none
CCc1ccccc1NC(=O)c1cc2nc(-c3ccc(OC)c(OC)c3)cc(C(F)(F)F)n2n1	none
CC(=O)Nc1ccc(NC(=O)C2CC(=O)N(Cc3ccco3)C2)cc1 (centres undefined)	none
COC(=O)c1sccc1S(=O)(=O)N1CCN(c2cccc(C)c2C)CC1	none
CN1CCN(C(=O)c2cc3ccccc3oc2=O)CC1	none
N#C/C(=C\c1c[nH]c2ccccc12)C(N)=O	none
NS(=O)(=O)c1ccc(CCNC(=O)CNCCc2ccc(C(F)(F)F)cc2)cc1	none
COc1ccc2nc3sc(C(=O)N4CCN(c5ccccc5)CC4)cc3cc2c1	D1 antagonist -59
O=c1cc(-c2c(F)c(F)c(F)c(F)c2F)oc2ccccc12	none
Cc1noc(C)c1S(=O)(=O)Nc1ccc(C(=O)N2CCN(c3ccc(Cl)cc3)CC2)cc1	D1 antagonist -36
COc1cccc(-c2ccc3c(N)c(C(=O)Nc4cc(C(F)(F)F)ccc4OC)sc3n2)c1	D1 antagonist -35.5
Cc1oc(-c2cccc(Br)c2)nc1Cn1c(SCc2cccc(F)c2)nc2cccnc21	none
Nc1c2c(nc3ccc(Br)cc13)N(C1CCCCC1)CC2	none
COc1ccc(Cn2ccc3nc(C)c(C(=O)N4CCN(c5ccccc5OC)CC4)cc3c2=O)cc1	D1 antagonist -33
O=C(COC(=O)CNC(=O)c1ccc(Br)cc1)Nc1nnc(-c2ccccc2)o1	D1 antagonist -37.8
COc1ccc(N2CCN(C(=O)c3cc4c(s3)CCCCC4)CC2)cc1	D1 antagonist -57
CCOc1ccc(S(=O)(=O)N(CC(=O)Nc2ccc3c(c2)OCO3)c2ccccc2)cc1	none
Cc1ccc(-n2nc3c(=O)n(CCCC(=O)NCCN4CCN(C)CC4)nc(C)c3c2C)cc1	none
CCN(CC)c1ccc(/C=C2\C(=N)N3N=C(CC(=O)N4CCOCC4)SC3=NC2=O)cc1	D1 agonist 115, TRHR agonist 34
COc1ccccc1-c1noc(-c2ccc(NC3CCCC3)c([N+](=O)[O-])c2)n1	D1 antagonist -40
O=C(Cc1cnn(-c2ccccc2)c1)c1ccc(O)c(O)c1O	none
C=CCN1C(=O)/C(=C/c2ccc(OCC(=O)O)cc2)S/C1=N/c1nccs1	none
CSc1ccccc1NC(=O)CSc1nnc(CNC(=O)c2ccccc2F)n1C	D1 agonist 48 (no result: D1 PAM)
CCn1ccnc1CNC(=O)c1ccc2oc(CCCc3ccccc3)nc2c1	none
Cc1ccc(NC(=O)C(c2ccccc2)c2ccccc2)nc1	none
CCOC(=O)c1c(C)oc2ncnc(N3CCN(c4ccccc4)CC3)c12	D1 antagonist -45
COc1cc(NC(=O)c2n[nH]c(=O)c3ccccc23)cc(OC)c1	TRHR enhancer 35
Cc1[nH]n(-c2ccccc2)c(=O)c1/C=N/c1ccccn1	none
